Screens as filed in PubChem BioAssay.
MEKK3 PB1 HTS: modulators (inhibitors or enhancers) of MEK5 binding to human MEKK3 PB1 domain. hit rate 1.4% among 290,000. Q99759. bead-based flow cytometry, Alexa488-MEK5 binding to MEKK3; actives lie on both sides; 0 = blocked by unlabeled MEK5, 100 = vehicle. binding response (% of control), % at 10 µM;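 active = binding response more than 3 SD above or below the average of its plate-row segment, actives on both sides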;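 note: Alexa488 bead fluorescence after subtracting the streptavidin-only scavenger bead signal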
Target sequence (Q99759 whole entry, looked up, the tested form may be a part): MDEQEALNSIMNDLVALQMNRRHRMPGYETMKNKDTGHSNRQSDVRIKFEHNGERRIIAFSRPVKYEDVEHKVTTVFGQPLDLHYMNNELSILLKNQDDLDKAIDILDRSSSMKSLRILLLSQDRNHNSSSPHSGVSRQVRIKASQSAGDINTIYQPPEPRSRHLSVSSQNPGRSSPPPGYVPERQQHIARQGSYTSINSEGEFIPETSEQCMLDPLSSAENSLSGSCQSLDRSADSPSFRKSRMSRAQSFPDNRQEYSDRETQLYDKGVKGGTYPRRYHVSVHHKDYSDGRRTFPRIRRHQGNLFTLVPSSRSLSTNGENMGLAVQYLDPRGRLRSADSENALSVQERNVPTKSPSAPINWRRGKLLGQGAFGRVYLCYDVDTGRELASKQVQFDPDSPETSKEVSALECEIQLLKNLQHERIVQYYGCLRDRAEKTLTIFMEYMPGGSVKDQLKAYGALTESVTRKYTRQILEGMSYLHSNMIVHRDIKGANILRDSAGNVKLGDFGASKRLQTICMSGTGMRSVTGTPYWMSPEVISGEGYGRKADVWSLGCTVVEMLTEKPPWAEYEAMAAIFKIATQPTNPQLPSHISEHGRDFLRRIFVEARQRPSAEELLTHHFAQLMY
MEKK2mut PB1 HTS: signal of MEK5 binding to mutant human MEKK2 PB1 domain; bead flow cytometry, Alexa488-MEK5 binding to MEKK2 mutant; percent response, % at 10 µM; hit rate 0.35% among 290,000; AID 1530; in the data active = percent response above about 24%, passing the limit was not always enough
MEKK2wt PB1 HTS: raises or lowers MEK5 binding to wildtype human MEKK2 PB1 domain | Q9Y2U5 | bead flow cytometry, Alexa488-MEK5 binding to MEKK2 WT; actives lie on both sides | binding response (% of control), % at 10 µM | hit rate 1.1% among 290,000 | AID 1531; in the data active = binding response below about 67% or above about 130%
GRK2 inh: human GRK2 inhibition via aptamer displacement; hit rate 0.59% among 330,000; AID 488847; bead flow cytometry, FAM-aptamer displacement from GRK2; inhibition of aptamer binding, % at 10 µM; P25098;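 active = inhibition of aptamer binding above 40%, roughly 3 SD of noise, on plates passing a quality check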;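 note: median bead fluorescence of bound FAM aptamer so fluorescent compounds give negative values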
MEKK2wt confirm: raises or lowers MEK5 binding to wildtype human MEKK2, retest; AID 1892; shares compounds with MEKK3 PB1 HTS; bead flow cytometry, Alexa488-MEK5 binding to MEKK2 WT; actives lie on both sides; binding response (% of control), % at 10 µM; hit rate 2.4% among 5,900; in the data active = binding response below about 16% or above about 210%; inactive = in between
MEKK2mut-MEK5: signal of MEK5 binding to mutant human MEKK2, retest; bead flow cytometry, Alexa488-MEK5 binding to MEKK2 mutant; percent response, % at 10 µM; shares compounds with MEKK3 PB1 HTS; AID 1893; hit rate 2% among 5,900; in the data active = percent response mostly above about 71%, no sharp cut-off; inactive = mostly below about 38%;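 note: higher means compound restores mutant binding toward wildtype level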
MEKK3 confirm: confirmation of inhibitors of MEK5 binding to human MEKK3. binding response (% of control), % at 10 µM. bead flow cytometry, Alexa488-MEK5 binding to MEKK3; stronger effect = lower value. shares compounds with MEKK3 PB1 HTS. hit rate 1.8% among 5,900. AID 1894;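 active = binding response below 72% of control, or above a set upper limit, though filed actives all read lower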;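 note: 100% = DMSO only wells and 0% = binding blocked by excess unlabeled MEK5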
Starred values were filed as active, the others as inactive; [ ] = remark or other dose. Sampled rows, rich in hits. Any-hit rate of the full collection: about 2.5%.

How did CSc1ccc(S(=O)(=O)NCC(=O)OCC(=O)N(C)CC(=O)Nc2ccccc2Cl)cc1[N+](=O)[O-] do in these assays?
GRK2 inh: 0

Results for COc1ccc(CC2(CO)CCN(Cc3cccc(OC)c3OC)CC2)cc1 ?
MEKK3 PB1 HTS: 102; MEKK2mut PB1 HTS: -2; MEKK2wt PB1 HTS: 104; GRK2 inh: 1

What do the screens show for `COc1cc2c(cc1NC(=O)CCC(=O)O)oc1ccccc12`?
MEKK3 PB1 HTS: 101; MEKK2mut PB1 HTS: 0; MEKK2wt PB1 HTS: 106; GRK2 inh: 5

Results for NC(N)=N/N=C/c1ccc(Cl)cc1Cl ?
MEKK3 PB1 HTS: 129*; MEKK2mut PB1 HTS: 42; MEKK2wt PB1 HTS: 155*; GRK2 inh: 0; MEKK2wt confirm: 122; MEKK2mut-MEK5: 18; MEKK3 confirm: 108

What do the screens show for `COc1cc(C)nc(N2CCC(C(N)=O)CC2)n1`?
MEKK3 PB1 HTS: 105; MEKK2mut PB1 HTS: 4; MEKK2wt PB1 HTS: 102; GRK2 inh: 0

How did CCOC(=O)C1CCN(C(=O)c2cccc(C(=O)N3CCC(C(=O)OCC)CC3)c2)CC1 do in these assays?
MEKK3 PB1 HTS: 103; MEKK2mut PB1 HTS: 5; MEKK2wt PB1 HTS: 108; GRK2 inh: 0

How did CCN(CC)C(=O)CC(c1cc(OC)c(OC)c(OC)c1)c1c(OC)cc(OC)c2c(-c3ccccc3)cc(=O)oc12 (stereo not drawn) do in these assays?
MEKK3 PB1 HTS: 133*; MEKK2mut PB1 HTS: -2; MEKK2wt PB1 HTS: 160*; GRK2 inh: 9; MEKK2wt confirm: 96; MEKK2mut-MEK5: -6; MEKK3 confirm: 97

What do the screens show for `CCOC(=O)C(NC(=O)Nc1ccc(Cl)cn1)(Oc1ccccc1)C(F)(F)F` (stereo not drawn)?
MEKK3 PB1 HTS: 153*; MEKK2mut PB1 HTS: 4; MEKK2wt PB1 HTS: 104; GRK2 inh: 2; MEKK2wt confirm: 105; MEKK2mut-MEK5: 4; MEKK3 confirm: 104

Results for O=C1c2ccccc2C(=O)C12OC2c1cccc2ccccc12 (stereo not drawn) ?
MEKK3 PB1 HTS: 157*; MEKK2mut PB1 HTS: 1; MEKK2wt PB1 HTS: 107; GRK2 inh: 2; MEKK2wt confirm: 103; MEKK2mut-MEK5: 2; MEKK3 confirm: 103

How did CC(C)Cn1c(CN2CCN(C(=O)c3ccco3)CC2)nc2c1c(=O)n(C)c(=O)n2C do in these assays?
MEKK3 PB1 HTS: 141*; MEKK2mut PB1 HTS: 3; MEKK2wt PB1 HTS: 125; GRK2 inh: 3; MEKK2wt confirm: 101; MEKK2mut-MEK5: 1; MEKK3 confirm: 103

What do the screens show for `CC(=O)Oc1ccc(-c2csc(Nc3ccc(S(N)(=O)=O)cc3)n2)cc1`?
MEKK3 PB1 HTS: 99; MEKK2mut PB1 HTS: 3; MEKK2wt PB1 HTS: 96; GRK2 inh: 1

Results for Cc1ccccc1CN1CCNC(=O)C1CC(=O)O (stereo not drawn) ?
MEKK3 PB1 HTS: 91; MEKK2mut PB1 HTS: -1; MEKK2wt PB1 HTS: 110; GRK2 inh: 0

What do the screens show for `O=C(N/C(=C/C=C/c1ccccc1)C(=O)N1CCCCC1)c1ccc([N+](=O)[O-])cc1`?
MEKK3 PB1 HTS: 93; MEKK2mut PB1 HTS: -12; MEKK2wt PB1 HTS: 90; GRK2 inh: 3

How did Cc1nn2c(N3CCN(C4CCCC4)CC3)cc(C(C)(C)C)nc2c1-c1ccccc1 do in these assays?
MEKK3 PB1 HTS: 103; MEKK2mut PB1 HTS: 8; MEKK2wt PB1 HTS: 116; GRK2 inh: 0

How did Cc1csc(SCc2ccccc2C(=O)O)n1 do in these assays?
MEKK3 PB1 HTS: 3.0*[inhibitor]; MEKK2mut PB1 HTS: -14; MEKK2wt PB1 HTS: 3.0*[inhibitor]; GRK2 inh: 2; MEKK2wt confirm: 100; MEKK2mut-MEK5: 2; MEKK3 confirm: 102

What do the screens show for `Cc1cc(C)cc(NC(=S)Nc2cccc3cnccc23)c1`?
MEKK3 PB1 HTS: 107; MEKK2mut PB1 HTS: 7; MEKK2wt PB1 HTS: 140*; MEKK2wt confirm: 107; MEKK2mut-MEK5: 3; MEKK3 confirm: 103

Results for C#CCOCCOCCOCCNc1nc(N2CCN(C(=O)[C@H](CCC(=O)O)n3cc(C(N)CO)nn3)CC2)nc(N2CCN(C(=O)[C@H](Cc3cc4ccccc4[nH]3)n3cc(C(N)[C@H](C)CC)nn3)CC2)n1 (stereo partly drawn) ?
MEKK3 PB1 HTS: 103; MEKK2mut PB1 HTS: 27; MEKK2wt PB1 HTS: 156*; GRK2 inh: 0; MEKK2wt confirm: 275*; MEKK2mut-MEK5: 110*; MEKK3 confirm: 114

What do the screens show for `Cc1c(C)c(C)c(C(=O)c2ccc(NC(=O)c3ccccc3C(=O)O)cc2)c(C)c1C`?
MEKK3 PB1 HTS: 104; MEKK2mut PB1 HTS: 6; MEKK2wt PB1 HTS: 108; GRK2 inh: 0

What do the screens show for `Cc1cc(C)c(NC(=O)c2ccc(CNS(=O)(=O)c3cc(C(F)(F)F)ccc3Cl)cc2)c(C)c1`?
MEKK3 PB1 HTS: 130*; MEKK2mut PB1 HTS: 1; MEKK2wt PB1 HTS: 104; GRK2 inh: 7; MEKK2wt confirm: 96; MEKK2mut-MEK5: 0; MEKK3 confirm: 99

What do the screens show for `COC(=O)Cn1c(=NC(=O)c2cc(OC)cc(OC)c2)sc2cc(OC)ccc21`?
MEKK3 PB1 HTS: 130*; MEKK2mut PB1 HTS: 0; MEKK2wt PB1 HTS: 103; GRK2 inh: 0; MEKK2wt confirm: 99; MEKK2mut-MEK5: -10; MEKK3 confirm: 105

What do the screens show for `CCc1ccc(NC(=O)CSc2nnc(C3CC3)n2CC2CCCO2)cc1` (stereo not drawn)?
MEKK3 PB1 HTS: 104; MEKK2mut PB1 HTS: 3; MEKK2wt PB1 HTS: 104; GRK2 inh: 0

Results for COc1ccc(Nc2nc(N3CCCCC3)c3ccccc3n2)cc1 ?
MEKK3 PB1 HTS: 106; MEKK2mut PB1 HTS: 14; MEKK2wt PB1 HTS: 136*; GRK2 inh: 0; MEKK2wt confirm: 158; MEKK2mut-MEK5: 36; MEKK3 confirm: 112

How did CCOC(=O)c1ccc(NC(=O)Cn2nnc(-c3ccc(F)cc3)n2)cc1 do in these assays?
MEKK3 PB1 HTS: 100; MEKK2mut PB1 HTS: -3; MEKK2wt PB1 HTS: 93; GRK2 inh: 0

Results for O=[N+]([O-])c1cc(S(=O)(=O)N2CCCC2)ccc1N/N=C/c1ccccn1 ?
MEKK3 PB1 HTS: 92; MEKK2mut PB1 HTS: -2; MEKK2wt PB1 HTS: 93; GRK2 inh: 0

Results for CC[n+]1c(/C=C/N(C)c2ccccc2)oc2ccc(F)cc21 ?
MEKK3 PB1 HTS: 100; MEKK2mut PB1 HTS: -2; MEKK2wt PB1 HTS: 98; GRK2 inh: 0

Results for CCOC(=O)Cc1csc(N/N=C/c2ccccc2)n1 ?
MEKK3 PB1 HTS: 154*; MEKK2mut PB1 HTS: 3; MEKK2wt PB1 HTS: 110; GRK2 inh: 3; MEKK2wt confirm: 107; MEKK2mut-MEK5: -1; MEKK3 confirm: 102
